Shown are actives, neighbours in structure and some others; about 2.4% of the full set was active somewhere.
Pol eta inh: qHTS for Inhibitors of Polymerase Eta; recombinant Pol eta, fluorescent DNA replication assay; Potency, µM (doses to about 114 µM), most hits filed as inhibitors; hit rate 1.2% among 390,000; AID 588591, 2011
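Pol eta at 10 nM preincubated with compounds 15 min at room temperature; reaction started with fluorescent substrate (50 nM final) and read kinetically at 0 and 10 min.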
Pol iota inh: qHTS for Inhibitors of Polymerase Iota; DNA polymerase iota (Homo sapiens), Q9UNA4; Potency, µM (top dose mostly 115 µM), usual class: inhibitors; Pol iota fluorescent replication assay, 10 min; hit rate 1% among 390,000
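Pol iota at 10 nM preincubated 15 min with compounds at room temperature; reaction started with fluorescent substrate, 50 nM final. Fluorescence read kinetically at 0 and 10 min; buffer-only wells as negative control.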
Tb PGK inh: qHTS Assay to Find Inhibitors of Phosphoglycerate Kinase; PGK/GAPDH coupled, Kinase-Glo luminescence, 60 min; Potency, µM (highest dose often 57.5 µM), actives largely listed as inhibitors; hit rate 0.043% among 380,000; further: nearly all actives have a fitted effect of over 60% in size
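Luminescent ATP detection (Kinase-Glo Plus) follows a 60-minute room-temperature incubation, with wells lacking PGK as controls. Buffer: 100 mM TEA (pH 7.6), 5 mM MgCl2, 0.01% Tween-20. Coupling enzyme GAPDH (100 nM final) supplies unstable 1,3-BPG in-well.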
POLK inh: qHTS for Inhibitors of Polymerase Kappa; purified Pol kappa, fluorescent DNA synthesis assay, 10 min; hit rate 0.53% among 400,000; Potency, µM (doses to about 107 µM), usual class: inhibitors; AID 588579, 2011; DNA polymerase kappa (Homo sapiens), Q9UBT6
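Kinetic fluorescence readout at 0 and 10 min followed reaction start with substrate at 50 nM final. Beforehand, enzyme (10 nM Pol kappa) stood 15 min with compound at room temperature; buffer-only wells were negative controls.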
FEN1 inhibitor: qHTS Assay for the Inhibitors of Human Flap endonuclease 1 (FEN1); Recombinant FEN1 flap cleavage, fluorescence, 15 min; Potency, µM (series often up to 114 µM), most hits filed as inhibitors; hit rate 0.35% among 390,000; further: nearly all actives have a fitted effect of over 65% in size
Target sequence (P39748 whole entry, looked up): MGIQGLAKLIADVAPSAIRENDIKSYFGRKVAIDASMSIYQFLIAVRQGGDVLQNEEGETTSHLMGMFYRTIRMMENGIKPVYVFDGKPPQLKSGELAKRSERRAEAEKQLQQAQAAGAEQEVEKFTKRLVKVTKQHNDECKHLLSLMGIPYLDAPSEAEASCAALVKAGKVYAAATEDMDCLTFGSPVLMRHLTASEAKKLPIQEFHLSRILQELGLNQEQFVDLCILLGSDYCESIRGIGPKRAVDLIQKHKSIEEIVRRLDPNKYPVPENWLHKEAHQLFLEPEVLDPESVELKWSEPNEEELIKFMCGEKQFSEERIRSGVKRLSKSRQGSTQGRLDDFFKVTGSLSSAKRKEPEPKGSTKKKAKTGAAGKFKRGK
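Enzyme 10 nM, 15 min RT preincubation with compound; start with substrate 50 nM final; reads at 0 and 15 min; qHTS titration, four-parameter Hill fit.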
Pol beta inh: qHTS Assay for Inhibitors of DNA Polymerase Beta; P06746; Pol beta primer extension/strand displacement, fluorescence kinetic; Potency, µM (top dose mostly 114 µM), usual class: inhibitors; hit rate 1.3% among 340,000
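Human Pol beta at 10 nM; strand-displacement substrate 50 nM final. Compound exposure 15 min at room temperature before start, reaction 10 min at room temperature.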
Large screens that a line does not name were inactive. The call rests on the fitted dose curve; in most records, active means well fitted curve in the direction sought with a large enough effect; inconclusive means small, poorly fitted or top-dose-only effect, or another doubt; inactive means no such curve, though single readings can be large; an effect the other way counts as inactive or inconclusive.

CO[C@@]1(NC(=O)Cc2cccs2)C(=O)N2C(C(=O)O)=C(COC(N)=O)CSC21 (stereo partly specified)	POLK inh 32µM (no result: Pol eta inh, Pol iota inh, Tb PGK inh, FEN1 inhibitor, Pol beta inh)
O=C(Cn1cnnn1)OCC(=O)c1ccc(Cl)s1	Pol eta inh 14µM, Pol iota inh inconclusive, POLK inh inconclusive, Pol beta inh 22µM
O=C(OCc1cc(=O)n2nc(-c3cccs3)sc2n1)c1ccccc1	Pol eta inh 79µM, Pol iota inh 79µM, Pol beta inh 35µM
CCOC(=O)c1cc2c(=O)n3ccccc3nc2n(Cc2ccco2)c1=NC(=O)c1cccc(C)c1	Pol iota inh inconclusive
O=C1C2C3CCCC3=C3CCCC3C2C(=O)N1c1ccccc1Cl (stereo unspecified)	POLK inh inconclusive (no result: Pol eta inh, Tb PGK inh, Pol beta inh)
CN(Cc1ccco1)c1cc(-c2ccoc2)ncn1	POLK inh 25.1µM (no result: Pol eta inh, Pol iota inh, Tb PGK inh, FEN1 inhibitor, Pol beta inh)
Cc1csc(NCC(=O)c2c(C)[nH]c3ccccc23)n1	none (no result: Pol eta inh, Tb PGK inh, Pol beta inh)
O=c1[nH]c2cc3c(cc2cc1CN(Cc1cccs1)Cc1nnnn1Cc1ccco1)OCCO3	Pol eta inh 18µM, Pol iota inh inconclusive, POLK inh 25µM, Pol beta inh 32µM
Cc1ccnc2ccc(Br)cc12	none (no result: Pol eta inh, Tb PGK inh, Pol beta inh)
COc1ccc(Cc2ccccc2C(=O)O)cc1	Pol iota inh inconclusive (no result: Pol beta inh)
O=C(CNS(=O)(=O)c1ccc(Br)cc1Cl)OCC(=O)c1ccc[nH]1	none (no result: Pol beta inh)
O=C1/C(=C\c2cccc(O)c2)SC(=S)N1Cc1ccccc1	none
COc1cccc(CNS(=O)(=O)c2ccc(S(=O)(=O)N3CCCC3)cc2)c1	Pol beta inh 20µM
O=[S+]([O-])([O-])c1ccc2c(c1)cc([S+](=O)([O-])[O-])c1nn(-c3ccc(/C=C/c4ccc(-n5nc6c([S+](=O)([O-])[O-])cc7cc([S+](=O)([O-])[O-])ccc7c6n5)cc4[S+](=O)([O-])[O-])c([S+](=O)([O-])[O-])c3)nc12	Pol iota inh inconclusive, POLK inh 10µM, FEN1 inhibitor inconclusive (no result: Pol eta inh, Tb PGK inh, Pol beta inh)
COc1cccc(C(=O)Nc2cc(NC(=O)c3ccco3)ccc2OC)c1	none
CCC(C)NC(=O)C1CCN(C(=O)c2ccc(-n3ccc4ccccc43)s2)CC1 (stereo unspecified)	none
Cc1cc(C)n2cc(CSCc3ccco3)nc2n1	Pol eta inh inconclusive, Pol iota inh inconclusive
COc1cc(C(=O)NC2CCN(C)CC2)ccc1Nc1ncc2c(n1)N(CCc1ccccc1)CCC(=O)N2C	FEN1 inhibitor 50.1µM (no result: Pol beta inh)
CCN(Cc1nc(-c2ccc(OC)c(OC)c2)no1)S(=O)(=O)c1ccc(OC)cc1	none (no result: Pol eta inh, Tb PGK inh)
COc1ccc2cc3cc(C(=O)NCCN4CCc5ccccc5C4)oc3nc2c1	Pol iota inh inconclusive, FEN1 inhibitor inconclusive
CN(C)c1ccc(/C=C/c2cc3ccccc3c[n+]2C)cc1	Pol iota inh inconclusive, FEN1 inhibitor inconclusive (no result: Pol eta inh, Tb PGK inh, Pol beta inh)
COc1ccc(NC(=O)CCn2c(=S)[nH]c3ccccc3c2=O)cc1Cl	Pol eta inh 35µM (no result: Pol iota inh, POLK inh, FEN1 inhibitor, Pol beta inh)
O=C1/C(=C\c2ccco2)SC(=S)N1C1CCCCC1	Pol beta inh 45µM (no result: Pol eta inh, Pol iota inh, Tb PGK inh, POLK inh, FEN1 inhibitor)
COc1ccc(-c2csc(NC(=O)C3CC(=O)N(Cc4ccco4)C3)n2)cc1 (stereo unspecified)	none
CCCCN(CCCC)CCNC(=O)Cn1nc(CC)n2c(cc3sc(C)cc32)c1=O	Pol iota inh 25µM
Brc1cccc[n+]1Cc1ccc(C[n+]2ccccc2Br)cc1	none (no result: Pol eta inh, Tb PGK inh, Pol beta inh)
CC(C)(C)c1ccc(Cn2cnc3c(cnn3C(C)(C)C)c2=O)cc1	none (no result: Pol eta inh, Tb PGK inh, Pol beta inh)
Cc1nc2ccccc2nc1-c1csc(-c2ccccc2)n1	none (no result: Pol eta inh, Tb PGK inh, Pol beta inh)
CC1(C)CC(=O)C(C(C2=C(O)CC(C)(C)CC2=O)c2ccc([N+](=O)[O-])cc2)C(=O)C1 (stereo unspecified)	none
Cc1ccc(S(=O)(=O)N/N=C\c2ccc([N+](=O)[O-])o2)cc1	Pol iota inh inconclusive, FEN1 inhibitor inconclusive
CCOC(=O)CC1C(=O)NCCN1C(=O)c1cc2c(=O)n3cccc(C)c3nc2s1 (stereo unspecified)	none
CCN1CCc2c(sc(NC(=O)CSc3ccccc3)c2-c2nc3ccccc3s2)C1	none
Cc1ccc(N2CC(C(=O)OCC(=O)Nc3ccc(Cl)cc3)CC2=O)cc1 (stereo unspecified)	Pol iota inh 79µM (no result: Pol beta inh)
FC(F)(F)c1nnc2ccc(NCn3nnc4ccccc43)nn12	Pol eta inh 89µM
N[C@@H](Cc1cc(CP(=O)(O)O)cc(-c2ccccc2Cl)c1)C(=O)O	POLK inh 21µM (no result: Pol eta inh, Pol iota inh, Tb PGK inh, FEN1 inhibitor, Pol beta inh)
O=C(CNS(=O)(=O)c1c(Cl)cccc1Cl)OCC(=O)c1ccc[nH]1	Pol eta inh 45µM, Pol iota inh 16µM, POLK inh inconclusive, Pol beta inh inconclusive
Cc1ccc2[nH]c(=O)c(CN(Cc3ccco3)Cc3nnnn3Cc3ccccc3)cc2c1	none (no result: Pol eta inh, Tb PGK inh, Pol beta inh)
CCOc1ccc(C(=O)c2ccc(O)c(O)c2O)cc1	POLK inh 3.55µM (no result: Pol eta inh, Pol iota inh, Tb PGK inh, FEN1 inhibitor, Pol beta inh)
O=C(Nc1n[nH]c(=S)s1)c1ccco1	Pol iota inh inconclusive, POLK inh 56.2µM, FEN1 inhibitor inconclusive
Cc1ncc(C[n+]2csc(CCOP(=O)(O)OP(=O)(O)O)c2C)c(N)n1	none (no result: Pol eta inh, Pol iota inh, Tb PGK inh, FEN1 inhibitor, Pol beta inh)
COc1ccc(C(=O)CC(=O)O)c2c1C=CC(C)(C)O2	none
COC(=O)/C=C1\S/C(=N\N=C\CC(=O)OC)NC1=O	Pol eta inh inconclusive, Pol iota inh 18µM, POLK inh 40µM, FEN1 inhibitor inconclusive
Cc1nn(-c2ccc(F)cc2)c(-n2cccc2)c1C(=O)NCCCN1CCN(c2cccc(Cl)c2)CC1	none
COc1ccc(OC)c(NC(=O)CCNS(=O)(=O)c2ccc3[nH]c(=O)oc3c2)c1	Pol eta inh inconclusive
O=C(NC(=S)Nc1ccc(Cl)c(C(=O)O)c1)c1ccc(OCc2ccccc2)cc1	none
O=C(CSc1nnnn1-c1ccccc1)NC(=O)NCc1ccco1	Pol eta inh 8.9µM, Pol iota inh 20µM, POLK inh inconclusive, Pol beta inh 40µM
COc1ccc(Cn2c3nc4ccccc4nc3c3c(=O)n(Cc4ccco4)cnc32)cc1	Pol beta inh 35µM (no result: Pol eta inh, Pol iota inh, Tb PGK inh, POLK inh, FEN1 inhibitor)
O=C(CSCc1ccc(Cl)cc1)Nc1ccc2c(c1)OCCO2	none
Fc1cccc(CSc2nc3ncc(Cl)cc3[nH]2)c1	Pol iota inh 71µM, Pol beta inh 35µM
Cc1cc(C)cc(NC(=O)CSCn2nnc3c(=O)[nH]c(Cc4ccc(F)cc4)nc32)c1	Pol eta inh inconclusive, Pol iota inh 79µM, POLK inh 79µM, FEN1 inhibitor inconclusive, Pol beta inh 40µM
Cc1ccc(S(=O)(=O)Nc2ccc3c(c2)c(C(=O)OC(C)C)c(C)n3S(=O)(=O)c2ccc(C)cc2)cc1	Pol beta inh inconclusive
COc1ccc(CN2C(=O)Cc3c2nc(N)c2c(N)nc(N4CCOCC4)c(C#N)c32)cc1	Pol eta inh inconclusive, Pol iota inh 7.94µM
